Results filed as inconclusive are left out. Activity calls are given as the source filed them. Calls follow the shape of the dose curve; as a rule, active = well fitted curve in the direction sought with a large enough effect; inconclusive = small, poorly fitted or top-dose-only effect, or another doubt; inactive = no such curve, though single readings can be large; an effect the other way counts as inactive or inconclusive.
Key:
[1] = Quantitative High-Throughput drug screen in 47 multiple myeloma cell lines against the NCATS MIPE library collection: FR4_PLB cell viability assay (AID 1918924; also: nearly all actives have a fitted effect of over 35% in size)
Summary of the method: (§1)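 Inhibition of cell viability is measured here. Each line was plated at 500 cells per well, treated with MIPE 4.0 drugs, kept 48 hours at 37C, then assayed for ATP content by CellTiter-Glo luminescence.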

[2] = Quantitative High-Throughput drug screen in 47 multiple myeloma cell lines against the NCATS MIPE library collection: AMO1_DSMZ cell viability assay (AID 1918927; also: nearly all actives have a fitted effect of over 30% in size)
Summary of the method: (§2)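 Viability readout: CellTiter-Glo luminescence following 5 min room-temperature incubation with reagent. Prior exposure: 48 h, 37C, humidified 5% CO2, 500 cells per well.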

[3] = Quantitative High-Throughput drug screen in 47 multiple myeloma cell lines against the NCATS MIPE library collection: Karpas620_DSMZ cell viability assay (AID 1918959); also: nearly all actives have a fitted effect of over 30% in size
Summary of the method: as §1

[4] = Quantitative High-Throughput drug screen in 47 multiple myeloma cell lines against the NCATS MIPE library collection: KHM11_PLB cell viability assay (AID 1918962); also: nearly all actives have a fitted effect of over 35% in size
Summary of the method: as §1

[5] = Quantitative High-Throughput drug screen in 47 multiple myeloma cell lines against the NCATS MIPE library collection: JIM1_ECACC cell viability assay (AID 1918964)
Summary of the method: as §2

[6] = Quantitative High-Throughput drug screen in 47 multiple myeloma cell lines against the NCATS MIPE library collection: EJM_DSMZ cell viability assay (AID 1918926; also: nearly all actives have a fitted effect of over 30% in size)
Summary of the method: as §2

[7] = Quantitative High-Throughput drug screen in 47 multiple myeloma cell lines against the NCATS MIPE library collection: KMM1_JCRB cell viability assay (AID 1918960); also: nearly all actives have a fitted effect of over 30% in size
Summary of the method: (§3)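 Myeloma cells at 500 per well in 1536-well format treated with MIPE 4.0 library by pin transfer for 48 h at 37C, 5% CO2. Viability from ATP luminescence (CellTiter-Glo), normalized to DMSO (100%) and media-only (0%) wells.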

[8] = Quantitative High-Throughput drug screen in 47 multiple myeloma cell lines against the NCATS MIPE library collection: INA6_PLB cell viability assay (AID 1918965; also: nearly all actives have a fitted effect of over 55% in size)
Summary of the method: (§4)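 qHTS of the MIPE 4.0 collection: 500 myeloma cells/well, 48 h drug exposure at 37C in 5% CO2, then CellTiter-Glo for 5 min at room temperature before luminescence reading.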

[9] = Quantitative High-Throughput drug screen in 47 multiple myeloma cell lines against the NCATS MIPE library collection: H1112_PLB cell viability assay (AID 1918967; also: nearly all actives have a fitted effect of over 30% in size)
Summary of the method: as §2

[10] = Quantitative High-Throughput drug screen in 47 multiple myeloma cell lines against the NCATS MIPE library collection: Karpas25_ECACC cell viability assay (AID 1918968; also: nearly all actives have a fitted effect of over 35% in size)
Summary of the method: as §2

[11] = Quantitative High-Throughput drug screen in 47 multiple myeloma cell lines against the NCATS MIPE library collection: KMS12BM_JCRB cell viability assay (AID 1918971); also: nearly all actives have a fitted effect of over 35% in size
Summary of the method: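 Approved and investigational drugs from MIPE 4.0 were added by pin tool to 500 cells per well. After 48 hours at 37C, ATP-based CellTiter-Glo luminescence indicated remaining viability.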

[12] = Quantitative High-Throughput drug screen in 47 multiple myeloma cell lines against the NCATS MIPE library collection: KMS12PE_JCRB cell viability assay (AID 1918972); also: nearly all actives have a fitted effect of over 30% in size
Summary of the method: as §4

[13] = Quantitative High-Throughput drug screen in 47 multiple myeloma cell lines against the NCATS MIPE library collection: KMS20_JCRB cell viability assay (AID 1918973); also: nearly all actives have a fitted effect of over 45% in size
Summary of the method: as §2

[14] = Quantitative High-Throughput drug screen in 47 multiple myeloma cell lines against the NCATS MIPE library collection: ARD_JJKsccE7 cell viability assay (AID 1918929)
Summary of the method: as §2

[15] = Quantitative High-Throughput drug screen in 47 multiple myeloma cell lines against the NCATS MIPE library collection: Karpas417_ECACC cell viability assay (AID 1918961); conditions: Karpas417 myeloma viability, CellTiter-Glo ATP luminescence, 48 h; viability (% of DMSO): at 45.8 µM (top of the series)
Summary of the method: as §4

[16] = Quantitative High-Throughput drug screen in 47 multiple myeloma cell lines against the NCATS MIPE library collection: JIM3_ECACC cell viability assay (AID 1918963; also: nearly all actives have a fitted effect of over 35% in size)
Summary of the method: as §1

[17] = Quantitative High-Throughput drug screen in 47 multiple myeloma cell lines against the NCATS MIPE library collection: JJN3_DSMZ cell viability assay (AID 1918966; also: nearly all actives have a fitted effect of over 50% in size)
Summary of the method: as §2

[18] = Quantitative High-Throughput drug screen in 47 multiple myeloma cell lines against the NCATS MIPE library collection: KMS27_JCRB cell viability assay (AID 1918970); also: nearly all actives have a fitted effect of over 30% in size
Summary of the method: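 ATP-based viability (CellTiter-Glo luminescence) is measured in cells treated 48 h with approved and investigational drugs at 37 °C. Controls are DMSO-only wells for full viability and media-only wells for none.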

[19] = Quantitative High-Throughput drug screen in 47 multiple myeloma cell lines against the NCATS MIPE library collection: Delta47_JCRB cell viability assay (AID 1918925; also: nearly all actives have a fitted effect of over 45% in size)
Summary of the method: as §2

[20] = Quantitative High-Throughput drug screen in 47 multiple myeloma cell lines against the NCATS MIPE library collection: ARP1_JJKsccF8 cell viability assay (AID 1918928; also: nearly all actives have a fitted effect of over 40% in size)
Summary of the method: as §3

Measured: Potency
Potency is read from the fitted curve at half-maximal effect.

CC1(C)Cc2c(sc(NC(=S)NC(=O)c3ccccc3)c2C(=O)O)CO1
active: [3] 5.9 µM
inactive: [1] | [2] | [4] | [5]

CN(C[C@@H]1COCCO1)S(=O)(=O)Nc1ccc2ccc3ncc(-c4cnn(C)c4)cc3c(=O)c2c1
active: [1] 13.2 µM | [6] 2.96 µM | [7] 1.48 µM | [4] 0.743 µM | [8] 4.18 µM | [9] 1.66 µM | [10] 3.32 µM | [11] 16.6 µM | [12] 0.743 µM | [13] 1.18 µM

Nc1nc(F)nc2c1ncn2[C@@H]1O[C@H](COP(=O)(O)O)[C@@H](O)[C@H]1O
inactive: [7] | [16] | [8] | [17] | [9] | [18]
active: [1] 1.87 µM | [14] 0.0019 µM | [3] 18.7 µM | [15] 4.18 µM | [10] 13.2 µM | [11] 16.6 µM

CC(C)(C)C(=O)Oc1ccc2c(c1)nc(NC(=O)c1cccc([N+](=O)[O-])c1)n2CCCO
inactive: [19] | [2] | [14] | [3] | [7] | [15] | [16] | [5] | [10] | [18]
active: [6] 13.2 µM

N#Cc1ccc(NC(=O)Nc2ccccc2Br)c2n[nH]nc12
active: [2] 14.8 µM | [3] 13.2 µM | [7] 20.9 µM | [5] 8.33 µM | [10] 16.6 µM | [18] 13.2 µM | [12] 9.35 µM
inactive: [1] | [20] | [16] | [11] | [13]

Clc1ccc(-c2nc3sccn3c2C=NOCc2ccc(Cl)c(Cl)c2)cc1
inactive: [1] | [2] | [3] | [7] | [15] | [4] | [8] | [17] | [9] | [10] | [12]

Nc1ncnc2ccccc12
inactive: [1] | [3] | [7] | [16] | [5] | [8] | [18]

CS(=O)c1ccc(-c2nc(-c3ccc(F)cc3)c(-c3ccncc3)[nH]2)cc1 (stereo not given)
active: [19] 13.6 µM | [6] 10.8 µM | [2] 30.3 µM | [14] 42.9 µM | [3] 34 µM | [7] 34 µM | [15] 3.82 µM | [5] 34 µM | [8] 3.4 µM | [18] 21.5 µM | [12] 21.5 µM

NC(=O)NN=Cc1ccc([N+](=O)[O-])o1
inactive: [1] | [9]
active: [2] 10.5 µM | [3] 18.7 µM | [10] 16.6 µM | [18] 14.8 µM

Nc1ncnc2c1ncn2[C@@H]1O[C@@H](CO)[C@H](O)[C@H]1O
inactive: [19] | [6] | [2] | [20] | [3] | [15] | [16] | [5] | [8] | [10] | [18] | [11] | [12]

CS(=O)(=O)N(Cc1ccco1)CC(O)Cn1c2ccccc2c2ccccc21 (stereo not given)
active: [16] 14.8 µM | [8] 18.7 µM | [10] 6.62 µM | [11] 20.9 µM
inactive: [1] | [20] | [3] | [5] | [9] | [18] | [12]

O=C(NOCC(O)CO)c1cc(Br)c(F)c(F)c1Nc1ccc(I)cc1F (stereo not given)
inactive: [1] | [6] | [3] | [7] | [18]
active: [9] 0.118 µM

Cc1ccc(Nc2cc(-c3cccc(N4C(=O)c5ccccc5C4=O)c3)ncn2)cc1NS(C)(=O)=O
active: [19] 14.8 µM | [6] 26.4 µM | [2] 18.7 µM | [14] 20.9 µM | [7] 18.7 µM | [15] 4.69 µM | [16] 18.7 µM | [8] 16.6 µM | [17] 18.7 µM | [9] 18.7 µM | [10] 11.8 µM | [11] 20.9 µM | [12] 26.4 µM | [13] 26.4 µM

NC(=O)c1cccc2[nH]c(-c3ccc([C@H]4CCCN4)cc3F)nc12
active: [16] 14.8 µM | [8] 14.8 µM | [18] 23.5 µM
inactive: [1] | [6]

Nc1ncnc2c1nc(Cl)n2[C@@H]1O[C@H](CO)[C@@H](O)[C@@H]1O
active: [19] 23.5 µM | [6] 18.7 µM | [2] 2.35 µM | [20] 13.2 µM | [14] 14.8 µM | [3] 14.8 µM | [4] 6.62 µM | [5] 16.6 µM | [8] 2.09 µM | [17] 16.6 µM | [9] 18.7 µM | [10] 7.43 µM | [18] 20.9 µM | [11] 23.5 µM | [12] 14.8 µM | [13] 4.69 µM

Reference: PubChem BioAssay (NCATS)
